From PubChem BioAssay
IL-1B inflam inh: inhibitors of inflammasome signaling (IL-1 beta secretion); THP-1 LPS/ATP IL-1B secretion, AlphaLISA, 16 h; active compounds read low; activity change, % at 57.5 µM; 4.7% of 360,000 active; AID 743279; in the data active = activity change below about -50%; inconclusive = mostly about -30% to -49%
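THP-1 cells pretreated 1 hr with compounds (up to 57.5 uM final), then stimulated with LPS (250 ng/mL final) plus ATP (1.25 mM final); secreted IL-1B measured by AlphaLISA after 16 hr, decreased signal indicating inhibition.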
DT40 TDP1 CPT: DT40-hTDP1 cell growth loss with CPT; chicken DT40 Tdp1-/-;hTDP1 cells + 20 nM CPT, ATP luminescence, 48 h; Potency, µM (highest dose often 46.2 µM), inactives show top-dose activity change, negative = growth inhibition, most hits filed as inhibitors; 12% of 420,000 active; note: potency is the fitted concentration of half-maximal effect; nearly all actives have a fitted effect of over 55% in size
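Cell growth measured by CellTiter-Glo luminescence after a minimum 48 h, 37 C compound exposure with 20 nM CPT in Tdp1-knockout DT40 cells stably expressing hTDP1, seeded 400/well; qHTS titration format.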
Giardia kill: Giardia lamblia killing; AID 540267; Giardia lamblia trophozoite viability; 0.15% of 340,000 active; activity change, % at 7.66 µM, hits read low; in the data active = activity change below about -80%; inconclusive = between about -30% and that limit;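 note: parasites exposed to compound for two days anaerobically before the ATP read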
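Anaerobic 48 hrs incubation at 37 deg C of 100 trophozoites/well with test compounds; ATPLite 1-Step luminescence, 15-30 min RT, reports cellular ATP as viability.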
TDP1 inh: inhibitors of human tyrosyl-DNA phosphodiesterase TDP1; 0.28% of 350,000 active; Potency, µM (doses to about 130 µM), for inactives: at the highest dose activity change, negative = inhibition, actives largely listed as inhibitors; AID 485290; recombinant TDP1, AlphaScreen DNA substrate cleavage; Q9NUW8; note: potency is the fitted concentration of half-maximal effect; nearly all actives have a fitted effect of over 40% in size
Target sequence (Q9NUW8 whole entry, looked up): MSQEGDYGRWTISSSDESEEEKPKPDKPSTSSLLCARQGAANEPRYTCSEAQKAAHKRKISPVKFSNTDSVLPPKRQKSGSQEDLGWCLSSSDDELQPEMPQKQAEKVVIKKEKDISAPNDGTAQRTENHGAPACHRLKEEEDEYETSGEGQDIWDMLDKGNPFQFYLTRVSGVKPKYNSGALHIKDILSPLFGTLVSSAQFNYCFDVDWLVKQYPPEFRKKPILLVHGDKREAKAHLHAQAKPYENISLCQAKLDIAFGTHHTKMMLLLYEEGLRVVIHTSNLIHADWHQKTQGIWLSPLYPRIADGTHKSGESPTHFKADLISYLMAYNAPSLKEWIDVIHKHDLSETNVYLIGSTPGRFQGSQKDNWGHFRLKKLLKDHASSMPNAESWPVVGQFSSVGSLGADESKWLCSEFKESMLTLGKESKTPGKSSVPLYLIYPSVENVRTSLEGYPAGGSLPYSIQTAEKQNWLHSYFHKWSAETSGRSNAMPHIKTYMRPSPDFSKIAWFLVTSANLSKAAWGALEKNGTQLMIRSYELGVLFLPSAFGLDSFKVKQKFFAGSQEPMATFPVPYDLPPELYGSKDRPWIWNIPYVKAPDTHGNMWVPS
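AlphaScreen read-out: signal falls as enzyme removes the 3' tyrosine-FITC from a 5'-biotinylated DNA oligo (15 nM, 5 min, RT). Enzyme was E. coli-made recombinant Tdp1 at 1 nM, exposed to compound for 15 min beforehand; beads 10 ug/ml, 10 min.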
DT40 TDP1 no CPT: qHTS for Inhibitors of human tyrosyl-DNA phosphodiesterase 1 (TDP1): qHTS in cells in absence of CPT. DT40 Tdp1-/- hTDP1 cells, no CPT, ATP luminescence, 48 h. Potency, µM (highest dose often 46.2 µM), without a hit: top-dose activity change, negative = growth inhibition, most hits filed as inhibitors. 15% of 420,000 active. AID 686978, 2013; note: potency is the fitted concentration of half-maximal effect; nearly all actives have a fitted effect of over 55% in size
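Chicken DT40 Tdp1-/- cells stably complemented with human TDP1 were seeded at 400 cells/well with DMSO in place of 20 nM camptothecin. After compound pinning, cells grew at least 48 hr at 37 °C; viability read by CellTiter-Glo luminescence.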
ELG1 DNA repair: inhibitors of ELG1-dependent DNA repair in HEK293T cells. Potency, µM (titrated, usually from 46.1 µM), without a hit: at the top dose activity change, negative = inhibition, hits mostly inhibitors. HEK293T ELG1-luciferase reporter, luminescence, 16 h; DNA damage induced by 5-fluorouridine. AID 504467. 2.3% of 330,000 active; note: potency is the fitted concentration of half-maximal effect; nearly all actives have a fitted effect of over 55% in size
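Quantitative HTS, concentration-response format. 2,000 cells/well co-treated with 5-fluorouridine and compound, 16 hr in 5% CO2 at 37 °C; ONE-Glo luminescence read after 30 min.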
Starred values were filed as active, the others as inactive; u = inconclusive; x = no result shown; [ ] = remark or other dose. Only some compounds are listed: those with a hit (about 19% of all), similar ones and a draw of the others. Unless noted, calls come from the whole dose curve; as a rule, active = well fitted curve in the direction sought with a large enough effect; inconclusive = small, poorly fitted or top-dose-only effect, or another doubt; inactive = no such curve, though single readings can be large; an effect the other way counts as inactive or inconclusive. % is set by controls: 0 for no effect and ±100 for the full control effect.

SMILES	IL-1B inflam inh	DT40 TDP1 CPT	Giardia kill	TDP1 inh	DT40 TDP1 no CPT	ELG1 DNA repair
COCCCn1cc(C(=O)c2cc(OC)ccc2OCC(=O)N2CCCCC2C)cc(C#N)c1=O (centres undefined)	-7.8	3.0%	1.3	2.4%	-11.4%	8.7%
CCOc1ccc(C(=O)c2cnc3ccc(Cl)cc3c2S(=O)(=O)c2ccc(C)cc2)cc1	x	5.8µM*	x	2.0%	5.17µM*	x
COc1ccc(-c2nc3ccc([N+](=O)[O-])cc3[nH]2)cc1	-7.3	u	12.8	-2.4%	u	u
Cc1noc(C)c1NC(=O)Nc1ccc2c(c1)C(=O)N([C@H](C)CO)C[C@H](C)[C@@H](CN(C)C(=O)Nc1ccc3c(c1)OCO3)O2	18.8	10.7%	-18.3	1.4%	15.6%	u
O=C(Nc1nc(-c2ccccn2)cs1)c1ccc(F)c(S(=O)(=O)N2CCOCC2)c1	140.2	1.46µM*	8.8	3.9%	0.581µM*	7.8%
O=C(Nc1ccc(OC(F)(F)F)cc1)C(NS(=O)(=O)c1cccc2nsnc12)c1ccccc1 (centres undefined)	x	16.4µM*	x	0.0%	u	x
COc1ccc(-n2nnnc2C2CCN(S(=O)(=O)c3cccc(Cl)c3C)CC2)cc1	x	20.6µM*	x	-2.3%	25.9µM*	x
COc1ccc(Cl)cc1-c1cc(C(=O)NCc2ccc(C(F)(F)F)cc2)[nH]n1	-19.0	4.61µM*	x	x	7.31µM*	x
COc1ccc(/C=C/c2cc(C(=O)O)c3ccccc3n2)cc1	16.8	10.3µM*	-92.9*	-1.3%	14.6µM*	u
CCOC(=O)[C@H]1[C@H]2COc3ccc(Br)cc3[C@H]2N2C(=O)CN(Cc3ccc(C)cc3)C(=O)[C@@]12C	-58.8*	u	15.1	x	u	x
CCOC(=O)[C@]12CCCC=C1N(Cc1ccc3c(c1)OCO3)C(=O)[C@H](CC(=O)NCCc1ccccc1OC)C2	u	u	x	x	16.4µM*	x
C[C@@H](CSc1ccc(Br)cc1)CN1CC[C@H](O)CCC1=O	20.7	12.6µM*	15.8	0.6%	12.6µM*	25.3%
Cc1ccc(OCCn2c(C3CC(=O)N(Cc4ccccc4)C3)nc3ccccc32)cc1 (centres undefined)	-21.8	u	1.2	6.5%	14.6µM*	14.6µM*
O=c1[nH]cnc2sc3c(c12)CCN(Cc1ccccc1)C3	24.5	u	0.9	x	u	u
Nc1c(-c2cccc(Cl)c2)cnn1-c1cccc(C(F)(F)F)c1	-61.4*	u	8.6	2.0%	16.4µM*	0.0%
Cc1nnc(SCc2ccc(Cl)cc2)c2cc3occc3n12	x	u	x	5.1%	u	x
CCOc1ccc(S(=O)(=O)N2c3ccccc3CC2C)cc1 (centres undefined)	35.8	0.651µM*	-13.7	-2.3%	0.92µM*	u
Cc1ccc(NC(=O)COC(=O)CCC(=O)c2ccc(C(C)(C)C)cc2)c([N+](=O)[O-])c1	-1.0	u	1.5	3.5%	14.6µM*	-0.2%
O=C1c2cccc(NCCCNCCO)c2C(=O)c2cccc(NCCCNCCO)c21	-103.2*	5.8µM*	16.2	x	5.8µM*	x
N#CC1=C(N)NC(SCC(=O)O)=C(C#N)C12CCCC2	-4.1	-16.7%	0.5	-2.0%	1.4%	4.2%
CCCCn1c2c(cc(C(=O)OC)c1=O)C(=O)CCC2	16.4	0.1%	5.8	x	0.5%	x
CCn1nc(NC(=O)CC(C)C)c2cc3ccc(C)cc3nc21	1.6	29.1µM*	3.2	x	u	-36.2%
Cc1ccc2c(CC(=O)NCC3(N4CCOCC4)CCCCC3)coc2c1C	1.5	u	2.8	1.2%	u	-27.4%
COc1ccc(OC)c(CCNC(=O)CCCc2nnc3n(C)c(=O)c4sccc4n23)c1	19.4	u	u	0.2%	-13.7%	-5.0%
Cc1ccc(C(=O)O)cc1NS(=O)(=O)c1ccc2c(c1)oc(=O)n2C	26.9	-2.4%	-9.5	x	-2.6%	2.0%
SMILES	IL-1B inflam inh	DT40 TDP1 CPT	Giardia kill	TDP1 inh	DT40 TDP1 no CPT	ELG1 DNA repair
CCN1CCN(C(=S)NC(=O)c2cccc(Br)c2)CC1	11.9	u	-2.9	2.1%	u	-16.7%
COc1ccc(-c2nc(C(=O)NCC3CCCO3)cc3c2[nH]c2ccccc23)cc1 (centres undefined)	u	2.06µM*	10.4	x	2.06µM*	u
C=CCC(C)(O)c1cccs1 (centres undefined)	x	x	x	10.0%	x	x
COc1ccc(OC)c(NC(=O)C2(C)CCN2Cc2ccc(OC)c3ccccc23)c1 (centres undefined)	28.4	u	x	x	u	x
CCOC(=O)c1ccc(-c2ccc3c(=O)c4ccccc4n(C)c3c2)cc1F	44.8	14.6µM*	-8.6	x	u	-13.5%
CCCCCCCCN1[C@@H](CC(C)=O)c2cc(C(F)(F)F)ccc2S1(=O)=O	32.4	u	-11.1	x	12.6µM*	x
O=C(C[C@@H]1C/C=C\C[C@H](NC(=O)OCC2c3ccccc3-c3ccccc32)C(=O)OC[C@@H]2CCCN2C1=O)N[C@H](CO)Cc1ccccc1	27.9	7.31µM*	2.2	-10.6%	10.3µM*	4.3%
Cc1oc2cc3oc(=O)c(CCC(=O)NCCc4ccccc4F)c(C)c3cc2c1C	x	23.1µM*	x	4.7%	23.1µM*	x
COc1cccc(-c2cnc3c(NC=O)cc(-c4ccccc4Oc4ccccc4)cn23)c1	11.3	u	x	x	u	x
Cc1c(C#N)c(NC(=O)CCl)n(Cc2ccccc2)c1C	-57.0*	2.59µM*	-0.5	4.6%	2.59µM*	u
CCOC(=O)c1noc2ncnc(N3CCC(C)CC3)c12	x	u	x	5.8%	-28.8%	x
CCN(CC)CCCNC(=O)c1oc2c(c1C)-c1nn(Cc3ccc(Cl)cc3)cc1CC2	x	u	x	2.6%	18.4µM*	x
CCN(CCCNC(=O)c1cc2c(Cl)nc3ccccc3c2s1)Cc1ccccc1	x	u	x	1.2%	23.1µM*	x
CC(C)[C@H](N)C(=O)NC[C@H]1CC[C@H](C(=O)N[C@@H](Cc2ccccc2)C(=O)O)CC1	-2.7	8.1%	8.1	x	-4.7%	-0.4%
CC(C)c1ccc(NC(=O)CSc2nc(=O)n(CCCN3CCOCC3)c3c2CCC3)cc1	-62.6*	-2.4%	-5.2	x	-13.5%	u
Cc1ccc(NC(=O)CSc2ccccc2NC(=O)c2ccccc2)cc1Cl	u	14.6µM*	-21.7	-2.7%	13µM*	u
